Laboratory results as given in PubChem BioAssay (Tox21).
Several values for one entry are separate records, joined by “and”; a condition that tells them apart may be missing. Equal entries are not always repeated. Results filed as inconclusive are left out. A call without a number means that no potency is given here. Where a structure was tested more than once in an assay, its records may differ in their call. Activity calls are given as the source filed them. Unless noted, the call rests on the fitted dose curve; in most records, active means well fitted curve in the direction sought with a large enough effect in the repeat runs; inconclusive means weak or mixed curves; inactive means no such curve, though single readings can be large; an effect the other way counts as inactive or inconclusive.

Experiments:
[1] = qHTS assay to identify aromatase inhibitors - cell viability counter screen (AID 743084);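 further: cells stimulated with testosterone during compound exposure; nearly all actives have a fitted effect of over 55% in size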; further: potency means the concentration at half of the fitted maximal effect
[2] = biological target: Aryl hydrocarbon receptor (Homo sapiens) (UniProt P35869); experiment: qHTS assay to identify small molecule that activate the aryl hydrocarbon receptor (AhR) signaling pathway (AID 743085); further: nearly all actives have a fitted effect of over 15% in size; further: potency means the concentration at half of the fitted maximal effect;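 on activation: HG2L7.5c1 human HepG2 liver cells with stably integrated DRE-driven firefly reporter; series mostly up to about 70 µM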
Chain of Aryl hydrocarbon receptor (Homo sapiens) (P35869 whole entry, looked up): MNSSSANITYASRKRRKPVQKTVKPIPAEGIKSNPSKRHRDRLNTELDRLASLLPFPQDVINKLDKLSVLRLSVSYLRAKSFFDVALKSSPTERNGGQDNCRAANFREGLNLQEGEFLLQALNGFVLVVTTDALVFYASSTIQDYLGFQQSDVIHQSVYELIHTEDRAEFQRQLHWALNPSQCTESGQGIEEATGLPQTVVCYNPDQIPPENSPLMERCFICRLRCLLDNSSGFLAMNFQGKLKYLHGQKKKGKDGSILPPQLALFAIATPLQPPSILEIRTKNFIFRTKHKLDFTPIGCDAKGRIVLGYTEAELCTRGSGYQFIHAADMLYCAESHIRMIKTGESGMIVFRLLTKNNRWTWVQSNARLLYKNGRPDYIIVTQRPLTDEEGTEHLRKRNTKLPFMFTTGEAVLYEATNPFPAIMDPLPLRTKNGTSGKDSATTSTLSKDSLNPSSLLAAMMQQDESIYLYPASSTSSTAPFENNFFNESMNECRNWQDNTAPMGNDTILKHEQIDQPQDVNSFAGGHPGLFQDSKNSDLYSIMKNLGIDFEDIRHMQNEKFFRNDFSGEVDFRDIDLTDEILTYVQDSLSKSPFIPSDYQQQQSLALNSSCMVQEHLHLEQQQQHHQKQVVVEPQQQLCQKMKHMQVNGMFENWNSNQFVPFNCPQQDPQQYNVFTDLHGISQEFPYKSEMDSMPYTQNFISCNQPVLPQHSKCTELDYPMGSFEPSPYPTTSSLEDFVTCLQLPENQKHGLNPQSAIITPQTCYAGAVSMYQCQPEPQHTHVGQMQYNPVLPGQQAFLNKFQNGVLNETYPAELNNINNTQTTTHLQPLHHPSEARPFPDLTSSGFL
Outline: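 Stably transfected human liver carcinoma cells (HG2L7.5c1; 20 DRE-firefly luciferase) were incubated 5 h, dosed, and kept 24 h at 37C. Agonism was scored from increased luciferase luminescence.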

[3] = qHTS assay to identify small molecule that activate the aryl hydrocarbon receptor (AhR) signaling pathway - cell viability counter screen (AID 743086); further: nearly all actives have a fitted effect of over 45% in size; further: potency means the concentration at half of the fitted maximal effect
Outline: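 HepG2-AhR-luc (HG2L7.5c1) cells, 4000/well, were preincubated 5 h at 37C, exposed to compound in qHTS format for 24 hr at 37C, then given CellTiter-Fluor for 30 min; viability was read as fluorescence in the reporter wells.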

[4] = biological target: Peroxisome proliferator-activated receptor gamma (Homo sapiens) (UniProt P37231); experiment: qHTS assay to identify small molecule agonists of the peroxisome proliferator-activated receptor gamma (PPARg) signaling pathway (AID 743094; active means well fitted activation curve with a large enough effect in the signal ratio in the repeat runs, not every such curve was filed as active; the % refers to the signal ratio)
Chain of Peroxisome proliferator-activated receptor gamma (Homo sapiens) (P37231 whole entry, looked up): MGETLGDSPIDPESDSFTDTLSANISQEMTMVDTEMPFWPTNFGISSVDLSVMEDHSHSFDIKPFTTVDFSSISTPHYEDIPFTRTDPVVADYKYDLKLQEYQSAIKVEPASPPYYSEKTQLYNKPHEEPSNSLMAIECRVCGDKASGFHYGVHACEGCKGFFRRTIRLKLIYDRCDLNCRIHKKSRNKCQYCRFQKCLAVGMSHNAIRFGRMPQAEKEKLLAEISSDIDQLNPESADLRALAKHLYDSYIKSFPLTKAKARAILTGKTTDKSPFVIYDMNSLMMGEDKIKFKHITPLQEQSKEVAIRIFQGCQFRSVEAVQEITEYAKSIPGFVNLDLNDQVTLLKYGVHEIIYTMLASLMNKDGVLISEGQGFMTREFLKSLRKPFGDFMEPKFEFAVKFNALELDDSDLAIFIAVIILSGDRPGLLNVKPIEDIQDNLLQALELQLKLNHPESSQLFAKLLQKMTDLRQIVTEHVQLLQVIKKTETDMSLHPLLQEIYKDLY
Outline: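 Reporter activation was scored by fluorescence of cleaved LiveBLAzer B/G substrate (1 h, room temperature) in PPARg-bla HEK293H cells previously treated 17 h at 37C with DMSO-dissolved compounds.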

[5] = qHTS assay to identify small molecule antagonists of the peroxisome proliferator-activated receptor gamma (PPARg) signaling pathway - cell viability counter screen (AID 743194); further: nearly all actives have a fitted effect of over 55% in size
Outline: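 PPARg-UAS-bla HEK293H cells were plated, rested 5 h at 37 C, then treated with compounds plus rosiglitazone (50 nM final) for 17 h at 37 C; viability was then read by CellTiter-Glo luminescence after 30 min at room temperature.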

[6] = qHTS assay for small molecule agonists of the antioxidant response element (ARE) signaling pathway (AID 743202; active means well fitted activation curve with a large enough effect in the signal ratio in the repeat runs, not every such curve was filed as active; the % refers to the signal ratio; further: potency means the concentration at half of the fitted maximal effect)
Outline: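 Following a 16 h, 37 C exposure of reporter HepG2 cells (ARE-driven beta-lactamase, 2,000 cells/well) to compounds, FRET substrate was applied for 2 h at room temperature and fluorescence intensity recorded.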

[7] = qHTS assay for small molecule agonists of the antioxidant response element (ARE) signaling pathway - cell viability counter screen (AID 743203; calls by dose curve; further: nearly all actives have a fitted effect of over 55% in size)
Outline: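 Viability counter screen: stably transfected ARE-bla HepG2 line, 16 hrs compound exposure at 37C/5% CO2, ATP-based CellTiter-Glo luminescence measured in the reporter wells.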

[8] = qHTS assay for small molecule activators of the heat shock response signaling pathway - cell viability counter screen (AID 743209); further: nearly all actives have a fitted effect of over 50% in size
Outline: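 Viability of HSE-bla HeLa cells is measured with CellTiter-Glo in the wells already used for the reporter read. Compound exposure lasts 5 h at 37 C, and luminescence is read after 30 min at room temperature.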

[9] = qHTS assay to identify small molecule agonists of the peroxisome proliferator-activated receptor delta (PPARd) signaling pathway - cell viability counter screen (AID 743211); further: nearly all actives have a fitted effect of over 55% in size; further: potency means the concentration at half of the fitted maximal effect
Outline: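 In the same wells used for beta-lactamase reporter measurement, cytotoxicity is scored by CellTiter-Glo. HEK293H PPARd-bla cells receive compound for 17 h at 37C following a 5 h settling period.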

[10] = qHTS assay to identify small molecule antagonists of the peroxisome proliferator-activated receptor delta (PPARd) signaling pathway - cell viability counter screen (AID 743213); further: nearly all actives have a fitted effect of over 50% in size; further: potency means the concentration at half of the fitted maximal effect
Outline: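 In this counter screen, HEK293H cells carrying a UAS-beta-lactamase reporter are co-treated with test compounds and 300 nM L165041 (final) for 17 h at 37 C; cell viability is quantified by CellTiter-Glo luminescence.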

[11] = biological target: Bile acid receptor (Homo sapiens) (UniProt Q96RI1); experiment: qHTS assay to identify small molecule antagonists of the farnesoid-X-receptor (FXR) signaling pathway (AID 743217; active means well fitted inhibition curve with a large enough effect in the signal ratio in the repeat runs, not every such curve was filed as active; the % refers to the signal ratio)
Chain of Bile acid receptor (Homo sapiens) (Q96RI1 whole entry, looked up): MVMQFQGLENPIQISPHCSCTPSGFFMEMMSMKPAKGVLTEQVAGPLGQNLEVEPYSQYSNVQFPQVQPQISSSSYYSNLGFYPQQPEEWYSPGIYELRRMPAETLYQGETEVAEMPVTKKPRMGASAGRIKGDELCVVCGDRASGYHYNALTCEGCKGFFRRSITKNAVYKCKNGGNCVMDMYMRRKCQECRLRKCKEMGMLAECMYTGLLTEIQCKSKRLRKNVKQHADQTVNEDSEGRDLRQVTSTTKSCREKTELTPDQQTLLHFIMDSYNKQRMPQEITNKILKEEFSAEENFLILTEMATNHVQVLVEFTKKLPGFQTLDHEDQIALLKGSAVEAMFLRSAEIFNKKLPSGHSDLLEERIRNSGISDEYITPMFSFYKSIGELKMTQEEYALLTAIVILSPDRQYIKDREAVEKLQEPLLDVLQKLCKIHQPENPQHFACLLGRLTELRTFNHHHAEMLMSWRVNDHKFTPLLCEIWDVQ
Outline: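 Screen of the Tox21 10K library in quantitative HTS format using FXR-UAS-bla HEK 293T reporter cells. Agonist chenodeoxycholic acid, 50 uM final, added with compounds; 16 h incubation at 37 °C; beta-lactamase FRET fluorescence measured.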

[12] = qHTS assay to identify small molecule agonists of the farnesoid-X-receptor (FXR) signaling pathway - cell viability counter screen (AID 743218); further: nearly all actives have a fitted effect of over 45% in size; further: potency means the concentration at half of the fitted maximal effect
Outline: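 Viability of FXR-bla HEK 293T cells is measured by ATP-based CellTiter-Glo luminescence following 16 h compound treatment at 37 C and a prior 2 h room-temperature beta-lactamase substrate step.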

[13] = qHTS assay to identify small molecule antagonists of the farnesoid-X-receptor (FXR) signaling pathway - cell viability counter screen (AID 743221; active means well fitted cell-killing curve with a large enough effect in the repeat runs, not every such curve was filed as active; further: nearly all actives have a fitted effect of over 50% in size)
Outline: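 Here viability was scored by luminescence after CellTiter-Glo addition to wells already read for beta-lactamase. Prior treatment: compound plus CDCA (50 uM final), 16 h, 37 C, HEK 293T FXR-bla cells.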

[14] = biological target: Vitamin D3 receptor (Homo sapiens) (UniProt P11473); experiment: qHTS assay to identify small molecule agonists of the vitamin D receptor (VDR) signaling pathway (AID 743222; calls by dose curve)
Chain of Vitamin D3 receptor (Homo sapiens) (P11473 whole entry, looked up): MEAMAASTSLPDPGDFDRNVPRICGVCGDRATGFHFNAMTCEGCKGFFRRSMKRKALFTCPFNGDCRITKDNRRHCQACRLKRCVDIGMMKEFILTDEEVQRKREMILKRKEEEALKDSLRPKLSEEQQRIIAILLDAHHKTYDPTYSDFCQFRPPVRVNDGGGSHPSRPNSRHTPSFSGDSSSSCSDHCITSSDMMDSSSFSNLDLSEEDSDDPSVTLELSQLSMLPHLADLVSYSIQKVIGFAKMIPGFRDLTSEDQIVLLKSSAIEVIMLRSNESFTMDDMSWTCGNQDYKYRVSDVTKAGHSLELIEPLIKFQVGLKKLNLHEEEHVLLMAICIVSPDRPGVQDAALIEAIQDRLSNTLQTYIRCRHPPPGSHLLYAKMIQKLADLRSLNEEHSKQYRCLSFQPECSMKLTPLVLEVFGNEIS
Outline: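 Fluorescence from cleaved LiveBLAzer B/G FRET substrate served as readout. VDR-bla cells had been treated 16 h at 37C with test compounds in DMSO, following a 4 h settling period, and substrate was loaded for 2 h at RT.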

[15] = biological target: Vitamin D3 receptor (Homo sapiens) (UniProt P11473); experiment: qHTS assay to identify small molecule antagonists of the vitamin D receptor (VDR) signaling pathway (AID 743223; active means well fitted inhibition curve with a large enough effect in the signal ratio in the repeat runs, not every such curve was filed as active; the % refers to the signal ratio; further: potency means the concentration at half of the fitted maximal effect)
Outline: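 Inhibition of agonist-driven VDR signalling is scored in VDR-bla cells: 3 nM final 1alpha,25-dihydroxyvitamin D3 plus compound, 16 h at 37C, then beta-lactamase detection by FRET substrate fluorescence after 2 h.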

[16] = biological target: Peroxisome proliferator-activated receptor delta (Homo sapiens) (UniProt Q03181); experiment: qHTS assay to identify small molecule agonists of the peroxisome proliferator-activated receptor delta (PPARd) signaling pathway (AID 743212; calls by dose curve)
Chain of Peroxisome proliferator-activated receptor delta (Homo sapiens) (Q03181 whole entry, looked up): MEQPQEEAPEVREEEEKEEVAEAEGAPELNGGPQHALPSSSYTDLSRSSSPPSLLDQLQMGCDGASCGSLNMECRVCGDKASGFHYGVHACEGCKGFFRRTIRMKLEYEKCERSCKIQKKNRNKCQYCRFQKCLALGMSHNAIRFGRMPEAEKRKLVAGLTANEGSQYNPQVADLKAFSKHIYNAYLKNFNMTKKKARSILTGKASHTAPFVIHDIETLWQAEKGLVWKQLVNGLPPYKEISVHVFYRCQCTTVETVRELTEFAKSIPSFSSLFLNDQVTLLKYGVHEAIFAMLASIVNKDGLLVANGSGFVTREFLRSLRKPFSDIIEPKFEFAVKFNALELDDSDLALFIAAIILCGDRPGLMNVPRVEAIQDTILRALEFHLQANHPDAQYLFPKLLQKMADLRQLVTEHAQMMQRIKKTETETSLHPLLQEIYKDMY
Outline: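 Beta-lactamase reporter read by fluorescence (LiveBLAzer B/G FRET, 2 h, room temperature). Test agents, in DMSO, incubated at 37 C with PPARd-bla HEK293H cells.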

[17] = biological target: Peroxisome proliferator-activated receptor delta (Homo sapiens) (UniProt Q03181); experiment: qHTS assay to identify small molecule antagonists of the peroxisome proliferator-activated receptor delta (PPARd) signaling pathway (AID 743215; active means well fitted inhibition curve with a large enough effect in the signal ratio in the repeat runs, not every such curve was filed as active; the % refers to the signal ratio;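 further: cells stimulated with agonist L165041 at 300 nM final during compound exposure; series mostly up to about 62 µM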)
Outline: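 Plated HEK293H PPARd-bla cells rested 5 h at 37 C and 5% CO2. Compound, then agonist L165041 at 300 nM final, was added; 17 h at 37 C followed. Substrate loading, 2 h room temperature, fluorescence measured.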

[18] = biological target: Peroxisome proliferator-activated receptor gamma (Homo sapiens) (UniProt P37231); experiment: qHTS assay to identify small molecule antagonists of the peroxisome proliferator-activated receptor gamma (PPARg) signaling pathway (AID 743191; calls by dose curve; further: series mostly up to about 63 µM; nearly all actives have a fitted effect of over 30% in size)
Outline: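 GeneBLAzer PPARg UAS-bla HEK293H cells carrying a UAS-driven beta-lactamase reporter were plated at 3000 cells/well, preincubated 5 h at 37C, then given compound for 17 h at 37C; LiveBLAzer B/G FRET substrate was read after 1 h at room temperature.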

[19] = qHTS assay for small molecule activators of the heat shock response signaling pathway (AID 743210; active means well fitted activation curve with a large enough effect in the signal ratio in the repeat runs, with a control signal flat, not every such curve was filed as active; the % refers to the signal ratio; further: series mostly up to about 63 µM)
Outline: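 Heat shock element–beta-lactamase HeLa reporter cells; qHTS with compounds for 5 h at 37 C; detection by FRET substrate fluorescence after 2.5 h at RT.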

| SMILES | Potency [1] | Potency [2] | Potency [3] | Potency [4] | Potency [5] | Potency [6] | Potency [7] | outcome [8] | Potency [9] | Potency [10] | Potency [11] | Potency [12] | outcome [13] | outcome [14] | Potency [15] | outcome [16] | outcome [17] | Potency [18] | outcome [19] |
| --- | --- | --- | --- | --- | --- | --- | --- | --- | --- | --- | --- | --- | --- | --- | --- | --- | --- | --- | --- |
| CC(C)=CCC/C(C)=C/CO | inactive | inactive | inactive | inactive | inactive | inactive | inactive | inactive | inactive | inactive | inactive | inactive | inactive | inactive | inactive | – | – | – | – |
| CO[C@H]1C=CO[C@@]2(C)Oc3c(C)c(O)c4c(O)c(c(/C=N/N5CCN(C)CC5)c(O)c4c3C2=O)NC(=O)/C(C)=C\C=C[C@H](C)[C@H](O)[C@@H](C)[C@@H](O)[C@@H](C)[C@H](OC(C)=O)[C@@H]1C | 23.7 µM (active) and 15.4 µM (active) and 15.5 µM (active) | inactive | 29.8 µM (active) and 27.4 µM (active) and 15.5 µM (active) | inactive | inactive | – | inactive | inactive | inactive | inactive | – | inactive | inactive | inactive | inactive | inactive | – | – | – |
| Cc1c(N(C)C)c(=O)n(-c2ccccc2)n1C | inactive | inactive | inactive | – | inactive | inactive | inactive | inactive | inactive | inactive | inactive | inactive | inactive | inactive | inactive | inactive | inactive | – | – |
| CCn1cc(C(=O)O)c(=O)c2ccc(C)nc21 | inactive | – | inactive | inactive | inactive | inactive | – | inactive | inactive | inactive | inactive | inactive | inactive | inactive | inactive | inactive | inactive | inactive | inactive |
| CCCCOCCOCCSC#N | inactive | inactive | inactive | inactive | inactive | inactive | inactive | inactive | inactive | inactive | – | inactive | inactive | inactive | inactive | inactive | inactive | – | – |
| Cc1cccc(Nc2cc(Cl)nc(SCC(=O)O)n2)c1C | inactive | inactive | inactive | – | inactive | – | inactive | inactive | inactive | inactive | – | inactive | inactive | inactive | inactive | – | – | inactive | inactive |
| C#C[C@]1(O)CC[C@H]2[C@@H]3CCc4cc(O)ccc4[C@H]3CC[C@@]21C | inactive and 48.2 µM (active) | inactive | inactive | inactive | inactive | inactive | inactive | inactive | inactive | inactive | – | inactive | inactive | – | – | inactive | inactive | – | inactive |
| C[C@]12C[C@H](O)[C@H]3[C@@H](CCC4=CC(=O)CC[C@@]43C)[C@@H]1CC[C@@H]2C(=O)CO | inactive | inactive | inactive | inactive | inactive | inactive | – | inactive | inactive | inactive | inactive | inactive | inactive | – | – | inactive | inactive | – | – |
| NC(=O)N/N=C/c1ccc([N+](=O)[O-])o1 | inactive | inactive and 19.3 µM (active) | inactive and 62.9 µM [cytotoxic] (active) | inactive | inactive | inactive and 11.9 µM (active) | – | inactive | inactive | inactive | – | inactive | inactive | inactive | inactive | inactive | – | – | – |
| Cc1cnc(NC(=O)C2=C(O)c3ccccc3S(=O)(=O)N2C)s1 | inactive | inactive and 61.1 µM (active) | inactive | inactive | inactive | – | – | inactive | inactive | inactive | inactive | inactive | inactive | – | – | inactive | inactive | inactive | – |
| COc1ccccc1NC(=O)CC(C)=O | inactive | 47.9 µM (active) and 27.3 µM (active) | inactive | inactive | inactive | inactive | – | inactive | inactive | inactive | – | inactive | inactive | inactive | inactive | inactive | inactive | – | inactive |
| NCCNc1cccc2ccccc12 | inactive | 29.8 µM (active) and 54.4 µM (active) and 66.9 µM (active) | – | inactive | – | – | – | inactive | 54.9 µM (active) and 47.8 µM (active) and inactive | 34.6 µM (active) and 30.2 µM (active) and inactive | – | 43.6 µM (active) and 30.2 µM (active) and inactive | inactive | inactive | 43.6 µM (active) and inactive | inactive | inactive | – | inactive |
